A short description of assay [1]: qHTS drug screen for cell cycle checkpoint inhibitors in PARPi-resistant BRCA-mutant ovarian cancer cell lines. (AID 1963452; calls by dose curve). Conditions: PEO1/OlaR viability, CellTiter-Glo luminescence, 96 h, stronger effect = lower value. In short, it runs like this: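 PEO1, PEO4 and PEO1/OlaR ovarian cancer cells, 600 per well, exposed 96 h at 37C to a dilution series. Viability read by CellTiter-Glo luminescence, normalized to DMSO and empty wells; activity summarized as Z-AUC.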

A short description of assay [2]: qHTS for identification of novel therapeutic agents for treatment of microphthalmiaassociated transcription factor (MiT) renal cell carcinoma (RCC) (AID 1963991; calls by dose curve; further: potency means the concentration at half of the fitted maximal effect). Conditions: CellTiter-Glo, 48 h; for z-score: stronger effect = lower value. In short, it runs like this: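 Three TFE3-fusion RCC cell lines (UOK109, UOK124, UOK145), 500 cells/well, were exposed to the 1912-compound MIPE 4.0 library for 48 hours at 37 C. Viability was read by CellTiter-Glo luminescence, normalised to DMSO (100%) and empty wells (0%), with 11-concentration curve fits.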

Assay [3] in a line: qHTS profiling for inhibitors of Plasmodium falciparum proliferation (AID 504749). Further: nearly all actives have a fitted effect of over 60% in size. Further: potency means the concentration at half of the fitted maximal effect.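 On activity, negative = inhibition: 0% = DMSO vehicle and full inhibition = artemisinin control.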 Conditions: P. falciparum in erythrocytes, SYBR Green DNA, 72 h. In short, it runs like this:
(§1)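 Parasite proliferation within erythrocytes, 72 h exposure. Endpoint: SYBR Green I fluorescence after overnight lysis at room temperature. Controls: 0.29 uM artemisinin, DMSO.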

The test system of the next assay is 7G8. The assay is described as above. The settings on record: P. falciparum in erythrocytes, SYBR Green DNA, 72 h; series mostly up to 28.7 µM. In a few lines:
as §1

A further assay concerns AA1029. The description is as above. Conditions: P. falciparum in erythrocytes, SYBR Green DNA, 72 h; series mostly up to 28.7 µM. In a few lines:
as §1

The next assay concerns AS120. The assay is described as above. The settings on record: P. falciparum in erythrocytes, SYBR Green DNA, 72 h; series mostly up to 28.7 µM. In a few lines:
as §1

For the next assay, the system named is ATS189. Described as above. Conditions: P. falciparum in erythrocytes, SYBR Green DNA, 72 h; series mostly up to 28.7 µM. In a few lines: as §1
A further assay has as its system ATS95. Described as above. The settings on record: P. falciparum in erythrocytes, SYBR Green DNA, 72 h; series mostly up to 28.7 µM. In short, it runs like this:
as §1

A further assay deals with C2A. Described as above. Conditions: P. falciparum in erythrocytes, SYBR Green DNA, 72 h; series mostly up to 28.7 µM. In a few lines:
as §1

A further assay concerns CP185. The description is as above. Conditions: P. falciparum in erythrocytes, SYBR Green DNA, 72 h; series mostly up to 28.7 µM. In a few lines:
as §1

In the next assay the test system is CP191. The assay is described as above. Conditions: P. falciparum in erythrocytes, SYBR Green DNA, 72 h; series mostly up to 28.7 µM. In a few lines:
as §1

For another assay, the system named is CP192. Described as above. The settings on record: P. falciparum in erythrocytes, SYBR Green DNA, 72 h; series mostly up to 28.7 µM. In a few lines: as §1
Another assay deals with CP194. The description is as above. The settings on record: P. falciparum in erythrocytes, SYBR Green DNA, 72 h; series mostly up to 28.7 µM. In short, it runs like this:
as §1

The subject of the next assay is CP201. The assay is described as above. Conditions: P. falciparum in erythrocytes, SYBR Green DNA, 72 h; series mostly up to 28.7 µM. In short, it runs like this:
as §1

A further assay relates to CP211. Described as above. Conditions: P. falciparum in erythrocytes, SYBR Green DNA, 72 h; series mostly up to 28.7 µM. In a few lines:
as §1

Another assay deals with CP215. Described as above. Conditions: P. falciparum in erythrocytes, SYBR Green DNA, 72 h; series mostly up to 28.7 µM. In a few lines:
as §1

Another assay relates to CP217. The assay is described as above. Conditions: P. falciparum in erythrocytes, SYBR Green DNA, 72 h; series mostly up to 28.7 µM. In short, it runs like this:
as §1

The subject of a further assay is 3D7. The description is as above. Conditions: P. falciparum in erythrocytes, SYBR Green DNA, 72 h; series mostly up to 28.7 µM. In a few lines:
as §1

Setting [4] is: measured here: PEO1 parental Z-AUC.
[5] abbreviates: TFE3-RCC UOK109 viability, measured here: UOK109 Z-AUC.
Setting [6] is: TFE3-RCC viability, measured here: UOK124 Z-AUC.
Setting [7] is: TFE3-RCC viability, measured here: UOK145 Z-AUC.
Where [8] appears, read: at 28.7 µM (top of the series), parasite line A.
[9] abbreviates: at 28.7 µM (top of the series), parasite line B.

The structures appear in SMILES notation. Results filed as inconclusive are left out. The source made the active and inactive calls. Unless noted, the call rests on the fitted dose curve; in most records, active means well fitted inhibition curve with a large enough effect; inconclusive means small, poorly fitted or top-dose-only effect; inactive means flat fitted curve, though single readings scatter.

In the case of `C=C(c1ccc(C(=O)O)cc1)c1cc2c(cc1C)C(C)(C)CCC2(C)C`, the Z-AUC in assay [1] was 1.36 (inactive); in [1] (setting [4]), 0.659; in [1] (measured here: PEO4 Z-AUC) it was 0.161. Also, the z-score in assay [2] (setting [5]) was 0.216; in [2] (setting [6]), -0.242; in assay [2] (setting [7]), -0.306. Further, the figures for the activity, negative = inhibition in assay [3] (setting [8]) and in assay [3] (setting [9]) were -4.04% (inactive) and 4.75% (inactive), respectively. Moreover, the Potency with 7G8 was 8.91 µM (active). For the same molecule, the Potency result in the assay with AA1029, in the assay with AS120, with ATS189, in the assay with ATS95, in the assay with C2A and with CP185 was “inactive” throughout. The Potency entry in the assay with CP191, in the assay on CP192, in the assay with CP194, in the assay with CP201, in the assay with CP211 and with CP215 was “inactive” throughout. Moreover, the Potency result in the assay with CP217 is “inactive”.

For `COc1ccc2cc([C@H](C)C(=O)O)ccc2c1`, the results for the Z-AUC in assay [1], in [1] (setting [4]) and in assay [1] (measured here: PEO4 Z-AUC) were -0.4 (inactive), -0.248 and -0.0585, respectively. In addition, the z-score in [2] (setting [5]) worked out at 1.29; in [2] (setting [6]), 0.689; in assay [2] (setting [7]), 0.68. Also, the activity, negative = inhibition in assay [3] (at 12.8 µM (top of the series), parasite line A) was 6.49% (inactive); in [3] (at 12.8 µM (top of the series), parasite line B), -0.339% (inactive). The Potency entry in the assay with 7G8, in the assay with AA1029, with AS120, in the assay with ATS189, in the assay with ATS95 and in the assay with C2A was “inactive” each time. Also, the Potency result with CP185, with CP191, in the assay with CP192, with CP194, in the assay on CP201 and in the assay on CP211 was “inactive” in each case. For the same molecule, the Potency result in the assay on CP215 and in the assay with CP217 was “inactive” throughout.

For `CCCOc1ccc2nc(NC(=O)OC)[nH]c2c1`, the Z-AUC in [1] is -0.576 (inactive); in assay [1] (setting [4]), -0.504; in [1] (measured here: PEO4 Z-AUC), -0.563. In [2] (TFE3-RCC UOK109 viability, active = Z-AUC below -0.8 in all three lines), the Potency was 0.00743 µM (active). Moreover, the z-score in [2] (setting [5]) was -2.25; in assay [2] (setting [6]), -3.82; in [2] (setting [7]), -2.16. For the same molecule, the figures for the activity, negative = inhibition in assay [3] (setting [8]) and in [3] (setting [9]) were -0.812% (inactive) and 13.5% (inactive), respectively. Further, the Potency entry with 3D7, in the assay with 7G8, in the assay on AA1029, in the assay with AS120, in the assay on ATS189 and in the assay on ATS95 was “inactive” each time. Also, the Potency result in the assay on C2A, with CP185, with CP191, in the assay with CP192, with CP194 and in the assay with CP201 was “inactive” each time. The Potency result with CP211, in the assay on CP215 and with CP217 was “inactive” throughout.

As to `CCCCCCCCCCCCCCCCCCCCCCO`, the results for the Z-AUC in assay [1], in assay [1] (setting [4]) and in assay [1] (measured here: PEO4 Z-AUC) were 0.761 (inactive), 0.472 and 0.414, respectively. Besides, the results for the z-score in assay [2] (setting [5]), in assay [2] (setting [6]) and in [2] (setting [7]) were 0.385, 0.0399 and 0.476, respectively. Further, the values for the activity, negative = inhibition in assay [3] (setting [8]) and in assay [3] (setting [9]) were -0.041% (inactive) and -11.9% (inactive), respectively. Besides, the Potency entry with 3D7, with 7G8, in the assay with AA1029, in the assay on AS120, in the assay on ATS189 and with ATS95 was “inactive” throughout. For the same molecule, the Potency result in the assay on C2A, in the assay with CP185, in the assay on CP191, in the assay on CP192, in the assay on CP201 and in the assay with CP211 was “inactive” in each case. Also, the Potency result in the assay on CP215 and in the assay with CP217 was “inactive” throughout.

For the molecule `CC(C)(S)[C@@H](N)C(=O)O`, the Z-AUC in [1] is 0.193 (inactive); in assay [1] (setting [4]), 0.891; in assay [1] (measured here: PEO4 Z-AUC), 1.3. The z-score is 0.813 in [2] (setting [5]), 0.506 in assay [2] (setting [6]) and 1.37 in assay [2] (setting [7]). Moreover, the activity, negative = inhibition is 1.57% (inactive) in assay [3] (setting [8]) and -13.2% (inactive) in [3] (setting [9]). The Potency entry in the assay on 3D7, with 7G8, in the assay with AA1029, with AS120, in the assay on ATS189 and in the assay with ATS95 was “inactive” in each case. Also, the Potency result with C2A, in the assay on CP185, in the assay on CP191, in the assay with CP194, with CP201 and in the assay with CP211 was “inactive” in each case. The Potency result in the assay on CP215 and in the assay with CP217 was “inactive” throughout.

Source of the values: PubChem BioAssay (NCATS).
